Out of some 13,000 compounds screened, about 3,200 (25%) showed an effect of 50% or more. The list shows a part of the results.

As usually defined, the % Inhibition is the relative decrease from the control value, in per cent.

The test system of this experiment is P. falciparum stage V gametocytes. The arrangement: BacTiter-Glo ATP luminescence viability of purified stage V gametocytes in 384-well plates, per cent inhibition versus DMSO. As to conditions: 48 h, 5 µM; inhibitor.
As for `CSc1nc2nc(C)c(Cc3cccc(F)c3)c(C)n2n1` [TCMDC-123765], the “% Inhibition” value stood at 1.864%. `CCCN=CNc1cc(-c2csc(N=C(N)N)n2)cc([N+](=O)[O-])c1` [TCMDC-137246]: the “% Inhibition” value is -47.16%.

On to `CC(C)NCc1cccc(-c2cccc(NC(=O)c3cccc(Cl)c3)c2)c1` [TCMDC-132658], for which the “% Inhibition” value is 93.91%. As for `O=C(Nc1cccc(CN2CCCN(Cc3ncc[nH]3)CC2)c1)c1ccc(-c2ccccc2)cc1` [TCMDC-141849], the “% Inhibition” value was 12.11%. With `COc1ccc(CCNCCCCCCNCCc2ccc(OC)c(OC)c2Cl)c(Cl)c1OC` [TCMDC-131261], the “% Inhibition” value is 103.5%. In the case of `Clc1ccc(CNc2nc(NCCc3cnc[nH]3)nc(NC3CCCCC3)n2)cc1` [TCMDC-139734], the “% Inhibition” value was -12.92%. As for `CCc1c(C)c(C#N)c2nc3ccccc3n2c1NCc1ccco1` [TCMDC-124079], the “% Inhibition” value amounted to 78.38%.

`CC(O)C1CCCCN1C(=O)c1cccc(-c2cccc(-c3nc4cc(C(F)(F)F)ccc4[nH]3)c2)c1` (stereo not drawn) [TCMDC-132335]: the “% Inhibition” value turned out to be 13.24%. Regarding `O=C(Nc1ccc(-c2nc3ccccc3[nH]2)cc1)c1ccc(S(=O)(=O)N2CCCCCC2)cc1` [TCMDC-125712], the “% Inhibition” value amounted to -20.46%. With `Cc1ccccc1Oc1ccc(Nc2ccnc(Nc3cccc(C(N)=O)c3)n2)cc1C(F)(F)F` [TCMDC-138601] the figure was 1.674%; with `FC(F)(F)c1ccc2nc(-c3ccc(-c4ccc(CN5CCN(c6ccncc6)CC5)cc4)cc3)[nH]c2c1` [TCMDC-132915], -1.262%. For the compound `Cc1cc2nc(-c3ccc(C(=O)NCc4ccc(C(C)(C)C)cc4)cc3)[nH]c2cc1C` [TCMDC-140433], the “% Inhibition” value is given as -24.96%.

Regarding `CCCOc1ccc(CCNCCCCNCCc2ccc(OCCC)c3ccccc23)c2ccccc12` [TCMDC-137952], the “% Inhibition” value is reported as 124.7%.

For `COc1cc(Cc2cnc(N)nc2N)ccc1OCc1ccc(-c2csnn2)cc1` [TCMDC-138683], the “% Inhibition” value turned out to be -3.694%. On to `NC(N)=NN=Cc1c2ccc(Cl)cc2c(Cl)c2ccc(Cl)cc12` [TCMDC-137884], for which the “% Inhibition” value is on record as 111.2%. As for `CCOc1c(CNCCCNc2nc3ccccc3[nH]2)cc(I)cc1OC` [TCMDC-140105], the “% Inhibition” value is listed as 34.54%. To `Cc1c(C(=O)NCc2ccncc2)sc2nc(-c3cccc([N+](=O)[O-])c3)cn12` [TCMDC-124992] belongs -38.46%; to `c1ccc2sc(Sc3ncnc4sccc34)nc2c1` [TCMDC-125539], 99.53%; to `Oc1ccc(CCNCCCCCCNCCCc2ccc(Cl)cc2)cc1O` [TCMDC-131264], 107.9%. For `O=C(N[C@@H](CC1CCCCC1)C(=O)NC1CCCc2ccccc21)c1ccc(O)c(-c2ccc(Cl)c(Cl)c2)c1` (stereo partly drawn) [TCMDC-140869], the “% Inhibition” value is recorded as 28.8%. With `CCc1cn(CCc2ccccc2)c2ccc(C(=O)N[C@@H](Cc3ccccc3)[C@H](O)CNC(C)(C)CCCC(C)C)cc12` [TCMDC-135282] the figure was 76.37%; with `COc1ccc2nccc([C@@H](O)CN3CCC(NC(=O)c4cccc(-c5cc(C)no5)c4)CC3)c2c1` [TCMDC-141133], -80.32%; with `CN1CCN(c2ccnc3ccc(NC(=O)Nc4ccc5c(c4)CCCC5=O)cc23)CC1` [TCMDC-139261], -6.438%. As to `COc1ccc(-c2cc(NCc3ccc(-n4ccnc4)cc3)nc(Nc3ccccc3)n2)cc1` [TCMDC-133466], the “% Inhibition” value is on record as 0.1166%. Consider `COc1ccc2nc(-c3ccccc3)cc(NCCN(C)C)c2c1` [TCMDC-123487], for which the “% Inhibition” value is listed as -6.807%. On to `CC(C)c1ccc(NC(=O)c2ccc(NCCCN(C)Cc3ccccc3)c([N+](=O)[O-])c2)cc1` [TCMDC-125687], for which the “% Inhibition” value came to -12.67%. To `Cn1nccc1C(=O)NCCNCc1ccc(-c2cccc(-c3nc4cc(C(F)(F)F)ccc4[nH]3)c2)cc1.O=C(O)C(F)(F)F` [TCMDC-133006] belongs -36.49%; to `Clc1ccc(-c2ccc(CNCCCN3CCCC3)cc2)cc1` [TCMDC-140148], 75.83%. To `CC(O)C1CCCCN1C(=O)c1cccc(-c2ccc(-c3nc4cc(C(F)(F)F)ccc4[nH]3)cc2)c1` (stereo not drawn) [TCMDC-132334] belongs -28.97%; to `Cc1cc(NCCc2ccccc2)nc(NC(=NCC(=O)OC(C)(C)C)Nc2ccc(C(F)(F)F)cc2)n1` [TCMDC-138520], -13.38%. Turning to `CC(C)Oc1ccc2c(c1)OC(c1ccccc1)(C(F)(F)F)NC2=O` (stereo not drawn) [TCMDC-123633], the “% Inhibition” value is 28.56%. With `Cc1nc(-c2nc(N3CCC(O)CC3)ncc2-c2ccsc2)sc1C` [TCMDC-133149] the figure was 35.11%; with `Cc1ccc(S(=O)(=O)n2nccc2-c2c(-c3ccc(Cl)cc3)noc2C)cc1` [TCMDC-124500], 65.37%.

With `Cc1cc(N[C@@H](CC(C)C)C(=O)NCCc2ccccc2)nc(NCc2ccccc2C)n1` [TCMDC-134911], the “% Inhibition” value is -9.933%. As to `Cc1nc(N)nc(N)c1CCCOc1ccccc1Br` [TCMDC-138069], the “% Inhibition” value is -36.44%. For `OC(c1cccc(OCc2ccccc2)c1)C1CN(CCc2ccccc2)CCC1(O)c1ccccc1` (stereo not drawn) [TCMDC-131997], the “% Inhibition” value is 1.971%. Turning to `CC(C)(C)c1ccc(CNC(=O)c2ccc(CNC3CCC(N)CC3)s2)cc1` (stereo not drawn) [TCMDC-140777], the “% Inhibition” value amounted to 101.7%. On to `CCc1cn2c3c(cc(C(=O)N[C@@H](Cc4ccccc4)[C@H](O)CNCCOC)cc13)N(C)S(=O)(=O)CC2` [TCMDC-135799], for which the “% Inhibition” value is listed as 12.82%. Consider `C1=CN(Cc2ccccc2)C=CC1=C1C=Nc2ccccc21` [TCMDC-138319], for which the “% Inhibition” value was 1.652%. As to `CCN(CC)S(=O)(=O)n1ncc2c3c(N)nc(N)nc3ccc21` [TCMDC-137302], the “% Inhibition” value was -23.31%. With `O=C(/C=C/c1ccc(Cl)c(Cl)c1)NC1CCN(Cc2ccc(O)cc2)CC1` [TCMDC-141741] the figure was 16.03%.

As to `Cc1ccc(C(NC(=O)Cc2ccccc2)c2ccc3cccnc3c2O)cc1` (stereo not drawn) [TCMDC-125551], the “% Inhibition” value stood at 6.84%. With `COc1ccccc1C1CC(c2ccccc2)=NN1C(=O)c1ccco1` (stereo not drawn) [TCMDC-124921] the figure was 5.682%; with `O=C(NCCCCN1CCC(c2ccc3ccccc3c2O)CC1)c1ccc(-c2ccc(Cl)cc2)cc1` [TCMDC-138663], 108.9%. On to `CC(=O)N[C@H](C(=O)Nc1ccc(-c2ccc(-c3nc4ccc(C(F)(F)F)cc4[nH]3)cc2)cc1)C(C)C` [TCMDC-136854], for which the “% Inhibition” value turned out to be -3.438%. For `c1cncc(CNc2ncc(-c3ccsc3)c(-c3nccs3)n2)c1` [TCMDC-125368], the “% Inhibition” value was 23.89%. `O=S(=O)(Nc1cccc(CCN2CCCCC2CCN2CCCC2)c1)c1cccc2ccccc12` (stereo not drawn) [TCMDC-134092]: the “% Inhibition” value is on record as 40.53%. Take `Cc1ccc2nc3c(cc(C(=O)NCc4ccccc4)c(=N)n3CCCn3ccnc3)c(=O)n2c1` [TCMDC-124377]: the “% Inhibition” value was 6.883%.

The values above are taken from PMC4552634, “A New Set of Chemical Starting Points with Plasmodium falciparum Transmission-Blocking Potential for Antimalarial Drug Discovery” (PLoS ONE, 2015).
